Screening data as filed in PubChem.
IL1B NFkB pot: enhances IL-1B driven NFkB nuclear translocation. HUVEC IL-1B NFkB p65 nuclear translocation imaging. activation, % at 2 µM. 94,000 compounds, 0.3% hits. AID 819;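 active = activation above 40%, about the mean plus 3 SD, also judged a hit on visual image review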;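 note: percent activation is computed from the nuclear over cytoplasmic p65 intensity ratio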
sEH inhibitor: blocks human soluble epoxide hydrolase activity; recombinant human sEH enzymatic activity assay; inhibition, % at 2 µM; 91,000 compounds, 0.34% hits; in the data active = inhibition above about 80%
Target sequence (P34913 whole entry, looked up): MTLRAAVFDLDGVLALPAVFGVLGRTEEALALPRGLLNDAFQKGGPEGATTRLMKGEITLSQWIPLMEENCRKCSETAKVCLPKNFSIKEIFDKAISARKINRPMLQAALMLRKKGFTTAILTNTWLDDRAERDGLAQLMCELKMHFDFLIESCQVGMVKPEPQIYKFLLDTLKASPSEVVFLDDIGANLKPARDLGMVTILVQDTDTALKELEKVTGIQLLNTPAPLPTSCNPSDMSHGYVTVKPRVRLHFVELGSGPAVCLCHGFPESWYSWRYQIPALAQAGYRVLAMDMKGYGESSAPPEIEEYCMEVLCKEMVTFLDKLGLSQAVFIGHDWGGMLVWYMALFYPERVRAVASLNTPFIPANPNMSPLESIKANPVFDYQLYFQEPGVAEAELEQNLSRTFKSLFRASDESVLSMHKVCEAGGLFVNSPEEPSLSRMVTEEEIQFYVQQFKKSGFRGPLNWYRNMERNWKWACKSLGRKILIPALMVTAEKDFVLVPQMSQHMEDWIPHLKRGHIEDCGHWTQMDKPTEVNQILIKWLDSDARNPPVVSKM
sEH act: soluble epoxide hydrolase (human) activation. 91,000 compounds, 0.04% hits. AID 717. P34913. activation, % at 2 µM. purified human sEH enzymatic activity, activator screen; in the data active = activation above about 37%
IL1B NFkB inh: blocks IL-1B driven NFkB nuclear translocation in HUVEC cells; AID 796; HUVEC IL-1B NFkB p65 nuclear translocation imaging; inhibition, % at 2 µM; 94,000 compounds, 0.43% hits;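 active = inhibition above about 30% together with a positive call from visual inspection of the well image, limit read from the data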;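 note: nuclear over cytoplasmic p65 intensity ratio measured by imaging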
IL1B cytotox: HUVEC cytotoxicity counter-screen, IL-1B stimulated; 94,000 compounds, 0.41% hits; HUVEC cell count loss, Hoechst imaging; cell count reduction, % at 2 µM;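 active = cell count reduction more than 3 SD above the screen-wide mean, cut at about 70% in these data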
Numbers stand for hits; i = inactive; nt = no result shown. The list is not random: actives were taken first. Their share in the collection is about 1.2%.

SMILES	IL1B NFkB pot	sEH inhibitor	sEH act	IL1B NFkB inh	IL1B cytotox
O=C(NCc1ccccc1)c1cccc(COc2cccc(Cl)c2)c1	i	i	i	i	i
COc1ccc(S(=O)(=O)NCC2CCC(C(=O)NCc3ccco3)CC2)cc1 (stereo not drawn)	i	i	i	i	i
O=C(c1cc2ccccc2o1)N1CCN(c2ccccc2Cl)CC1	i	i	i	i	93
Cc1cc(=O)n(CC(C)O)c(O)c1C#N (stereo not drawn)	i	i	i	99	89
O=C(CCCCCN1C(=O)CCC1=O)Nc1ccc(Cl)c(C(F)(F)F)c1	i	i	i	i	i
Cc1ccc(-n2nnnc2SCC(=O)NCCC2=CCCCC2)c(C)c1	i	82	i	i	i
CC(Cc1cccs1)NC(=O)Nc1cccc(Cl)c1 (stereo not drawn)	i	84	i	i	i
Cc1cc(=O)n(CCCO)c(O)c1C#N	i	i	i	i	i
O=C(CCCOc1ccc(Cl)cc1)Nc1nncs1	43	i	i	i	i
CCOC(=O)C1CCN(C(=O)C2CCN(S(=O)(=O)c3cc(Cl)ccc3Cl)CC2)CC1	i	i	i	i	i
COc1ccc(NC(=O)N2CCCC(c3nc(-c4ccc(C(C)C)cc4)no3)C2)cc1 (stereo not drawn)	i	92	i	i	i
CCOc1ccc(C2NC(=O)NC(C)=C2C(=O)OC)cc1C (stereo not drawn)	i	i	i	i	i
CN1C(=O)CSC1=NC12CC3CC(CC(C3)C1)C2	40	i	i	i	i
CCOC(=O)COc1ccc2cc(C(=O)OCC)c(=O)oc2c1	i	i	i	i	i
Cc1cc(C)cc(NC(=O)N2CCC(c3nc4ccccc4o3)CC2)c1	i	i	i	i	i
O=C(c1cccc(F)c1)N1CCN(Cc2ccco2)CC1	40	i	i	i	i
O=C(O)c1ccc(Br)c(S(=O)(=O)N2CCCC2)c1	i	i	i	i	i
CCC(C)(C)n1nnnc1C(c1ccc2ncccc2c1)N1CCN2CCCC2C1 (stereo not drawn)	i	i	i	i	i
COc1ccc(S(=O)(=O)Nc2cc(OC)c(NC(=O)c3ccco3)cc2OC)cc1	43	i	i	i	i
Cc1ccc(OCCCC(=O)Nc2nncs2)cc1	i	i	i	i	i
COc1ccc(NS(=O)(=O)c2cccc(C(=O)N/N=C(\C)c3ccc(-n4ccnc4)cc3)c2)cc1	i	i	i	i	i
CCOc1ccc(NC(=O)N2CCC(c3ccc(C)cc3)C2)cc1 (stereo not drawn)	i	82	i	i	i
O=C(Nc1ccc2c(c1)CCC2)C1CCN(c2c3c(nc4ncnn24)CCC3)CC1	i	i	i	i	i
COc1cc2[nH]c(=O)n(Cc3ccc(C(=O)NC4CCCC4)cc3)c(=O)c2cc1OC	46	i	i	i	i
O=C(NCc1ccccc1)Oc1cccc(Cl)c1	42	i	i	i	i
SMILES	IL1B NFkB pot	sEH inhibitor	sEH act	IL1B NFkB inh	IL1B cytotox
COc1ccc(CN2C(=O)[C@@H]3C(c4ccc(F)cc4)=NO[C@@H]3C2=O)cc1	i	i	38	i	i
CC1CCc2c(sc3ncn4c(SCC(=O)NCc5ccco5)nnc4c23)C1 (stereo not drawn)	169	i	i	i	i
CCCOC(=O)C1[C@H]2C(=O)N(CC3CCCO3)C[C@]23C=C[C@H]1O3 (stereo partly drawn)	i	i	i	i	i
O=C(c1ccco1)N1CCN(Cc2cccc(F)c2)CC1	i	i	i	i	i
O=C(Nc1nccs1)c1cc2c(s1)-c1ccccc1OC2	i	nt	nt	i	i
COc1ccc(Cn2ccc(=O)c(Cc3c(Cl)cccc3Cl)c2C)cc1	i	i	i	i	i
CCc1ccc(NC(=O)C2CC(=O)N=C(N)S2)cc1 (stereo not drawn)	i	i	i	i	i
O=C1c2ccccc2C(=O)N1CCCN1CCN(CCCN2C(=O)c3ccccc3C2=O)CC1	i	i	i	98	89
CN1OC(COC(=O)c2ccc(Cl)cc2Cl)CC1c1ccccc1 (stereo not drawn)	i	i	i	i	i
COC(=O)c1cc2c(s1)-c1ccccc1OC2	i	i	44	i	i
CCOC(=O)c1ccc(COC(=O)c2cc3ccccc3oc2=O)o1	i	i	i	i	76
CCOC(=O)c1ccc(Nc2nc(-c3cccnc3)nc3ccccc23)cc1	i	i	i	i	86
CCCCCC(=O)N1CCCC(c2nc(-c3ccc(OC)cc3)no2)C1 (stereo not drawn)	i	i	i	i	i
O=C(NCc1ccc2c(c1)OCO2)C1CCC(CNS(=O)(=O)c2cccc3nsnc23)CC1 (stereo not drawn)	i	94	i	i	i
CCOC(=O)c1nc(Nc2ccccc2)c2ccccc2n1	i	i	i	i	i
COc1cc(NC(=O)Nc2cccc(C(C)=O)c2)cc(OC)c1OC	i	i	i	i	72
CC(=O)c1cccc(NC(=O)NCc2cccs2)c1	46	i	i	i	i
O=C(N/N=C/C=C/c1ccccc1)c1n[nH]c2c1CCC2	i	i	i	34	i
CC(NC(=O)COC(=O)CCNC(=O)c1ccco1)C12CC3CC(CC(C3)C1)C2 (stereo not drawn)	63	nt	nt	i	i
C=CCc1cc(C=O)cc(OC)c1OCc1c(Cl)cccc1Cl	i	i	i	i	i
O=C(NCc1cn2ccccc2n1)c1ccc(Br)o1	i	i	i	32	i
Cc1nn2c(-c3cccc(NC(=O)CSc4nc5ccccc5o4)c3)nnc2c2ccccc12	i	i	i	i	i
COc1cc2[nH]c(=O)n(Cc3ccc(C(=O)NCCCN4CCN(C)CC4)cc3)c(=O)c2cc1OC	i	i	i	i	i
CCCC(=O)Nc1ccc(NC(=O)c2ccco2)c(OC)c1	i	i	i	i	i
Cc1ccc(-n2nnnc2SCC(N)=O)c(C)c1	i	i	i	i	i
SMILES	IL1B NFkB pot	sEH inhibitor	sEH act	IL1B NFkB inh	IL1B cytotox
Cc1ccc(S(=O)(=O)N(CCC#N)CCN2CCCC2)cc1	i	i	i	i	i
N#CC(C(=O)OC1CCCCC1)c1nc2ccccc2nc1N1CCCCC1 (stereo not drawn)	i	i	i	i	i
C=CCn1nnc2sc3c(c2c1=O)CCC(C)C3 (stereo not drawn)	i	i	i	48	i
CC(C)Oc1nnnn1-c1ccccc1	i	i	i	i	i
CCC1Oc2ccc(C)cc2N(CC(=O)N(Cc2ccc(C)o2)C2CCCC2)C1=O (stereo not drawn)	i	i	i	i	i
Cc1ccc(Cn2ccc(=O)c(Cc3c(Cl)cccc3Cl)c2C)cc1	i	90	i	i	i
CC12CCC(C(=O)N(CSC(=S)N/N=C\c3ccccc3Cl)C1=O)C2(C)C (stereo not drawn)	i	i	i	100	95
CCc1ccc(C(=O)Cn2ncc(Cl)c(Cl)c2=O)cc1	i	i	i	56	i
CSc1nc2sc3c(c2c(=O)n1C)CCC(C)C3 (stereo not drawn)	i	i	i	i	i
CCOC(=O)CC(=O)CSc1nc(N)c(C#N)c(-c2ccc(F)cc2)c1C#N	i	nt	nt	i	i
CCOC(=O)CSc1cc(CS(=O)(=O)c2ccccc2)nc(-c2ccccc2)n1	i	i	i	i	83
